Source: PubChem BioAssay AID720707 (National Center for Advancing Translational Sciences (NCATS), 2013)
Among all 360,000 compounds or so, about 270 (0.075%) were called active. Calls follow the shape of the dose curve; as a rule, active = well fitted activation curve with a large enough effect; inconclusive = small, poorly fitted or top-dose-only effect; inactive = no such curve, though single readings can be large or run the other way. The list comes from a sample in which actives are over-represented; it also holds similar structures and randomly drawn compounds.

What follows are molecules tested against Rap guanine nucleotide exchange factor 3 (Homo sapiens) (UniProt O95398) (assay: qHTS for Agonist of cAMP-regulated guanine nucleotide exchange factor 3 (EPAC1): primary screen). Details: biochemical assay; series mostly up to 154 µM.
Source text: In multi-cellular eukaryotic organisms, the effects of cAMP are transduced by two ubiquitously-expressed intracellular cAMP receptors, the classic protein kinase A/cAMP-dependent protein kinase (PKA/cAPK) and the more recently discovered exchange protein directly activated by cAMP/cAMP-regulated guanine nucleotide exchange factor (EPAC/cAMP-GEF). Both PKA and EPAC are ubiquitously expressed in all tissues, and an increase in intracellular cAMP levels will lead to the activation of both PKA and EPAC. Therefore, careful dissections of the individual role and relative contribution of EPAC and PKA within the overall cAMP signaling in various model systems are critical for further elucidating the mechanism of cAMP signaling. To date no EPAC-specific antagonists and agonist, as well as isoform-specific agonists have been reported, and developing EPAC-specific pharmacological probes to determine the physiological functions that EPAC play in the overall cAMP-mediated signaling remains a major challenge within the research field. Furthermore, identified regulators of EPAC may lead to new mechanism-based therapeutic strategies specifically targeting the EPAC / cAMP-signaling components as EPAC has been implicated to play important roles in major human pathological conditions such as diabetes, heart disease, and cancer.
This qHTS will be used to screen the Molecular Libraries Small Molecule Repository (MLSMR) as a concentration-titration series using the NCGC unique quantitative screening (qHTS) platform to find activators for EPAC1. In addition, this assay will also be used as a counterscreen for the EPAC2 qHTS. This fluorescent based assay is developed and validated for EPAC1 that measures exchange using EPAC effector Rap1 complex with BODIPY-GDP, a GDP analog with a tethered fluorophores. Activators are identified by monitoring the change in fluorescence signal as the exchanged free BODIPY-GDP has a reduced fluorescence compared to Rap1-bound BODIPY-GDP. Increase in signal (activation) is the desired outcome for the EPAC1 agonist while no activity in this assay is desired for the EPAC2 agonist counterscreen.
[1] de Rooij, J., Zwartkruis, F. J., Verheijen, M. H., Cool, R. H., Nijman, S. M., Wittinghofer, A., and Bos, J.L. (1998) Nature 396, 474-477
NIH Chemical Genomics Center [NCGC]
NIH Molecular Libraries Probe Centers Network [MLPCN]
Assay Submitter (PI): Xiaodong Cheng, The University of Texas Medical Branch
Briefly, three uL of reagents (100 nM EPAC1, 250 nM RAP1B-BODIPY-GDP, 50 uM GDP) were dispensed into a 1536-well Greiner black solid-bottom medium binding assay plate. Controls and test compounds (23 nL) were transferred to the plate via a Kalypsys pin tool equipped with a 1536-pin array. The plates were centrifuged at 1,000 rpm for 15 seconds followed by 5 minute incubation at room temperature. The assay plates were read at 5 minute intervals for 30 minutes in the ViewLux plate reader using 480nm excitation and 540nm emission filters. The results were normalized to the agonist positive control of 6.5 mM cAMP.
Also: nearly all actives have a fitted effect of over 60% in size.
Potency is read from the fitted curve at half-maximal effect.

Rap guanine nucleotide exchange factor 3 (Homo sapiens), sequence (O95398 whole entry, looked up): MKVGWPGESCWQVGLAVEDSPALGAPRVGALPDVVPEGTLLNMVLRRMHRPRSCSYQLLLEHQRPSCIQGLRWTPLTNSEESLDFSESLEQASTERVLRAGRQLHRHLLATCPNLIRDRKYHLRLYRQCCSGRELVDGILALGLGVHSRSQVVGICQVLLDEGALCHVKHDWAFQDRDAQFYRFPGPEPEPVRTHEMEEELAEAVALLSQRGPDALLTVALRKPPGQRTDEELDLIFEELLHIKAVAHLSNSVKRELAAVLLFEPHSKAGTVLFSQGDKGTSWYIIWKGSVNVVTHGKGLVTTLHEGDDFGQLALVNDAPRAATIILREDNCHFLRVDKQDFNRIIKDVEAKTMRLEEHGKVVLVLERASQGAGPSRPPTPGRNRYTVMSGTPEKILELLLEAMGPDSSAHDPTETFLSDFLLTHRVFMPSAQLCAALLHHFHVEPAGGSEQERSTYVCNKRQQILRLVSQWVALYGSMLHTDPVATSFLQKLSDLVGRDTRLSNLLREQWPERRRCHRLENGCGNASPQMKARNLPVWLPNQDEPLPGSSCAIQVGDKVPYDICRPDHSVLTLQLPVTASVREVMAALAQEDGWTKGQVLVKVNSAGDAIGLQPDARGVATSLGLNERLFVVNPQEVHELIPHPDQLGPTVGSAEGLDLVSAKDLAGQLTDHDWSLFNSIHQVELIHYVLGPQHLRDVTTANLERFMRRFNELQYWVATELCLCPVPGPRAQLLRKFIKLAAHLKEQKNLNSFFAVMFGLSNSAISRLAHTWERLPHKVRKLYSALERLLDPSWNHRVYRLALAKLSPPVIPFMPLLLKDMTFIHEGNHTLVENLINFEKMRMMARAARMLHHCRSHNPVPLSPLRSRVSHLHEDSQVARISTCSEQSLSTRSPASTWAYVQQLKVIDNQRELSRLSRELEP

Potency, inactive:
NC(=O)c1ccsc1NC(=O)COC(=O)COc1ccc(C=O)cc1
O=C(COc1ccccc1)N1CCN=C1SCc1cccc(F)c1
O=C(CCN1C(=O)c2ccncc2C1=O)Nc1cc(F)ccc1F
CN1CCN(C2=NCCO2)CC1
COc1ccc2c3c1O[C@H]1C[C@@H](O)C=C[C@@]31CCN(C)C2
Cc1ccsc1CNn1cnnc1SCc1ccccc1F
CSc1nnc2c(n1)OC(c1ccsc1)N(C(C)=O)c1ccccc1-2 (centres undefined)
NC(=O)C1CCN(C(=O)COc2ccc3c4c(c(=O)oc3c2)CCC4)CC1
CC(C)Cc1nnc(NC(=O)CN2C(=O)NC3(CCCCC3)C2=O)s1
CC(=O)N[C@H]1[C@H]([C@H](O)[C@H](O)CO)OC(C(=O)O)=C[C@@H]1O
Cc1ccc(Cl)cc1NC(=O)COC(=O)C1CCCCC1
CNC(=O)C1CC(=O)N(c2ccc(OCC(=O)Nc3ccccc3C)cc2)C1 (centres undefined)
CN(C)c1ccc(C2Nc3ccccc3C(=O)N2NS(=O)(=O)c2ccccc2)cc1 (centres undefined)
Cc1ccc(NC(=O)CCC(=O)N2CCC(c3ccccc3)=N2)cc1S(=O)(=O)N1CCCCC1
CCOc1ccc(CC(=O)Nc2ccc(S(=O)(=O)Nc3cc(C)on3)cc2)cc1OCC
CCOc1ccc(NS(=O)(=O)c2ccc(Cl)c(C(=O)N(C)Cc3cccnc3)c2)cc1
COc1ccc(N2CCN(C(CNS(=O)(=O)c3ccc(C)cc3)c3ccccc3)CC2)cc1 (centres undefined)
CCOC(=O)C1CCCN(C(=O)c2sc3nc(C)nc(N4CCOCC4)c3c2C)C1 (centres undefined)
COC(=O)c1cc(NC(=O)CN2CCC(C(N)=O)(N3CCCCC3)CC2)cc(C(=O)OC)c1
Cc1sc2ncn(CC(=O)NCCCC(=O)N(C)Cc3ccccc3)c(=O)c2c1C
Cc1ccc(OCC(=O)Nc2ccccc2Sc2ccc(Cl)cc2)c([N+](=O)[O-])n1
Cc1nc(NC(=O)C23CCC(C)(C(=O)O2)C3(C)C)sc1C (centres undefined)
CC(=O)NC(C)(C)C1CC=C(C)/C(=N\O)C1 (centres undefined)
Cc1ccc([C@H]2C[C@H](O)[C@@H](n3cc(COC(=O)c4ccccc4)nn3)CN2C(=O)C2CCCCC2)cc1
C=CCN1CCN(c2ccncc2S(=O)(=O)N2CCN(C)CC2)CC1
O=c1c2ccccc2ccc2ccc(P(=O)(O)O)cc12
O=C(NC(=S)Nc1ccc(Br)cc1F)C1CCCCC1
O=C(NCc1ccco1)c1ccc(CS(=O)(=O)Cc2ccc(F)cc2)o1
Cc1cc(Cl)ccc1NNC(=O)c1snnc1C
N#CCCCn1c(O)c(N=NC(=O)C(O)c2ccccc2)c2ccccc21 (centres undefined)
CC(=O)Nc1ccc(S(=O)(=O)N2CCN(C(=O)c3ccccc3F)CC2)cc1
O=C(NCCc1ccco1)C(=O)NCCC1CCCCN1S(=O)(=O)c1ccccc1 (centres undefined)
CC1CCN(c2ccc3c(c2)S(=O)(=O)c2cc(C(=O)O)ccc2C3=O)CC1
O=C(Nc1cc2c3c(c1)CC(=O)N3CCC2)c1ccccc1F
CCN1C(=NCc2ccc(OC)cc2)N[C@@H](CCc2ccccc2)[C@H](C(=O)NCc2ccc(OC)cc2)[C@H]1C
CCOc1ccc(NC(=O)C2CCN(C(=O)N3CCOc4ccccc43)CC2)cc1
NC(=O)C1CCN(C(=O)c2ccc(-c3ccccc3)cc2)CC1
O=C(O)Cc1csc(NC(=O)CSc2nnnn2-c2ccc(O)cc2)n1
O=C(CSc1nnc(-c2ccncc2)o1)NCc1ccc(Cl)cc1
CN(CC(=O)Nc1ccccc1[N+](=O)[O-])Cc1ccc(Br)cc1
Cn1c(=O)[nH]c(=O)c2c1[nH]c(=S)n2Cc1ccccc1
Cc1ccccc1-n1cc(CNC(=O)C2CCC(=O)N(C3CC3)C2)cn1 (centres undefined)
C[C@@H]1CN([C@H](C)CO)C(=O)c2cc(NC(=O)NC3CCCCC3)ccc2O[C@H]1CN(C)S(C)(=O)=O
CCC1CCCCN1C(=S)Nc1ccc(S(=O)(=O)Nc2ncccn2)cc1 (centres undefined)
O=C1c2cccnc2C(Nc2ccc(S(=O)(=O)N3CCCCCC3)cc2)N1Cc1ccccc1 (centres undefined)
CCCn1c(C)cc(/C=C(\C#N)C(=O)OCC(=O)N(C)c2c(N)n(Cc3ccccc3)c(=O)[nH]c2=O)c1C
COc1cc(Cl)c(C)cc1NC(=O)CSc1nnc(CN2CCCC2)o1
CS(=O)(=O)N1CCc2cc(C(=O)Nc3ccccc3Br)ccc21
CC(=O)Oc1ccc(Cn2c(C)c(C(=O)NCc3ccc(C#N)cc3)sc2=O)cc1

Potency, active:
CCOC(=O)c1ccccc1NC(=O)COC(=O)C(Cc1c[nH]c2ccccc12)NC(C)=O (centres undefined) 112 µM
CN1C(=O)c2cccc3c(N)ccc(c23)C1=O 126 µM
Oc1ccc2ccc3cccc[n+]3c2c1 89.1 µM
Cc1cc2nc3c(=O)n(Cc4ccccc4)c(=O)[nH]c3nc2cc1N 100 µM
Cc1nn(C)cc1N1C(=O)c2cccc3c(N)ccc(c23)C1=O 89.1 µM
